Calb FLC = C. albicans growth inhibition with fluconazole, primary screen, CaCi-2 strain, Alamar Blue fluorescence | actives 0.57% (n = 300,000) | C. albicans CaCi-2 (fluconazole-resistant clinical isolate) + fluconazole, 48 h | growth inhibition, % (concentration not given with the values) | AID 1979, 2009;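 active = growth inhibition above about 58% in most replicates, limit read from the data, passing the limit was not always enough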;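 also: all wells also contain fluconazole at 8 µg/ml as a sub-toxic cotreatment; 0% = median of DMSO wells and 100% = median of geldanamycin control wells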
Fh CTSL1 inh = Fasciola hepatica cathepsin L1 inhibitors, primary screen, counter-screen for PFM18AAP inhibitor project, biochemical, QFRET, fluorogenic peptide substrate; recombinant F. hepatica cathepsin L1, Z-Leu-Arg-MCA fluorescence; inhibition, % at 5.96 µM; actives 0.49% (n = 300,000);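 active = inhibition above the mean of all tested compounds plus 3 SD, set per screening campaign, cut at about 17% in these data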;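 also: 0% = plate median of test compound wells and 100% = 1 µM Z-Phe-Ala-diazomethylketone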
Rin1 Abl inh = inhibitors of Rin1-Abl protein binding, primary screen, biochemical, TR-FRET. actives 0.4% (n = 360,000). Tyrosine-protein kinase ABL1 (Homo sapiens) + Ras and Rab interactor 1 (Homo sapiens), …. inhibition, % at 7.35 µM; in the data active = inhibition above about 5%, passing the limit was not always enough
PfM18AAP inh = PfM18AAP inhibitors, malaria aminopeptidase, primary screen, biochemical, QFRET, recombinant enzyme. AID 1822, 2009. H-Glu-NHMec fluorogenic cleavage. inhibition, % at 7.35 µM. actives 1.2% (n = 290,000). M18 aspartyl aminopeptidase (Plasmodium falciparum 3D7);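 active = inhibition above the campaign mean inhibition over all tested compounds plus 3 SD, cut at about 28% in these data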;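 also: 0% = plate median of test compound wells and 100% = 2 mM ZnCl2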
An asterisk follows results filed as active. In the library only some 2.1% were active in any assay of this set; here they are far more common.

O=C(C1CCCCC1)N1CCC2CC1c1cc(-c3ccc4c(c3)OCO4)ccc12 (centres undefined) was read as Rin1 Abl inh 2.
`COc1cc(SC)ccc1C(=O)N1CCN(c2ccccc2F)CC1` gave Calb FLC -7, Fh CTSL1 inh 5, Rin1 Abl inh 0 and PfM18AAP inh -9.
For O=C(c1ccco1)N1CCCC(N2CCN(c3ccccc3F)CC2)C1 (centres undefined) the results were Calb FLC 1, Fh CTSL1 inh 1, Rin1 Abl inh 1 and PfM18AAP inh -9.
Screening O=C(COC(=O)c1ccc([N+](=O)[O-])o1)c1ccccc1 returned Calb FLC -2, Fh CTSL1 inh -5, Rin1 Abl inh -4 and PfM18AAP inh -4.
COc1cc(/C=C(\C(=O)O)c2ccc(S(=O)(=O)N3CCCC3)s2)ccc1OCCC(C)C was read as Rin1 Abl inh 2.
`NCCCCCc1nnc(SCC(=O)Nc2cccc(Cl)c2)o1` gave Calb FLC 15, Fh CTSL1 inh 17*, Rin1 Abl inh -2 and PfM18AAP inh 6.
For Cc1cc2nc(-c3cccc(NC(=O)c4ccc(Br)o4)c3C)oc2cc1C the results were Calb FLC -4, Fh CTSL1 inh 18*, Rin1 Abl inh 1 and PfM18AAP inh 1.
`COc1ccc(N2CSC3=C(C#N)C(c4cccc(OC)c4OC)CC(=O)N3C2)cc1` (centres undefined) gave Calb FLC 1, Fh CTSL1 inh -1, Rin1 Abl inh 0 and PfM18AAP inh 28*.
Screening O=C(NN=C1CCCC1)c1ccc(O)cc1O returned Calb FLC -7, Fh CTSL1 inh 2, Rin1 Abl inh 1 and PfM18AAP inh 31*.
`O=C(Nc1cc(Sc2ccccn2)cc([N+](=O)[O-])c1)c1cccc(Cl)c1` gave Calb FLC 113*, Fh CTSL1 inh 1, Rin1 Abl inh 0 and PfM18AAP inh -11.
For O=c1c2ccccc2cnn1Cc1n[nH]c(=S)n1-c1ccc(F)c(Cl)c1 the results were Calb FLC -3, Fh CTSL1 inh 5, Rin1 Abl inh -4 and PfM18AAP inh 21.
Screening Cc1ccc(/C=N/Nc2nncc(-c3ccccc3)n2)o1 returned Calb FLC -3, Fh CTSL1 inh 1, Rin1 Abl inh -4 and PfM18AAP inh 4.
O=C(OCCCOC(=O)c1ccc([N+](=O)[O-])o1)c1ccc([N+](=O)[O-])o1 was read as Calb FLC 20, Fh CTSL1 inh 23* and Rin1 Abl inh 1.
`O=C(Nc1cccc(O)c1)c1cccc(NC(=O)c2cccs2)c1` gave Calb FLC -3, Fh CTSL1 inh -2, Rin1 Abl inh 2 and PfM18AAP inh 6.
O=C(NCc1cc([N+](=O)[O-])ccc1O)c1cccnc1Sc1ccccc1Cl was read as Calb FLC 86*, Fh CTSL1 inh 3, Rin1 Abl inh 4 and PfM18AAP inh 2.
`Cc1cc(C)n(-c2nc3ccccc3c(=O)n2OCC#N)n1` gave Calb FLC 81*, Rin1 Abl inh 3 and PfM18AAP inh -5.
For O=c1c2cn[nH]c2[nH]c(=S)n1-c1ccccc1 the results were Calb FLC 4, Fh CTSL1 inh -2, Rin1 Abl inh 1 and PfM18AAP inh 27.
`C=CCN(C#N)c1nc(OC)nc(N2CCCC2)n1` gave Calb FLC -4, Fh CTSL1 inh 3, Rin1 Abl inh 2 and PfM18AAP inh -3.
CCCCCCn1c(=O)c(C(=O)N/N=C/c2cccc(F)c2)c(O)c2ccccc21 was read as Calb FLC -12, Fh CTSL1 inh -5, Rin1 Abl inh 0 and PfM18AAP inh 2.
CSc1cccc(NC(=O)Nc2ccccc2)c1 was read as Calb FLC inconclusive, Fh CTSL1 inh 2, Rin1 Abl inh 2 and PfM18AAP inh 2.
Screening CC1CCCCC1N(C)C1CCN(C(=O)CNC(=O)/C=C/c2cccc(Cl)c2)CC1 (centres undefined) returned Calb FLC 3, Fh CTSL1 inh 0, Rin1 Abl inh -4 and PfM18AAP inh -34.
Screening Cc1cc(C(=O)CSc2nnnn2C)c(C)n1CCc1ccc(F)cc1 returned Calb FLC 17, Fh CTSL1 inh -3, Rin1 Abl inh 2 and PfM18AAP inh 2.
`COc1cc(C(=O)NNC(=S)NC(=O)c2ccccc2C)cc(OC)c1OC` gave Calb FLC -12, Fh CTSL1 inh 3, Rin1 Abl inh -3 and PfM18AAP inh 7.
For CCOC(=O)CCc1c(C)n[nH]c1C the results were Calb FLC -9, Fh CTSL1 inh 0, Rin1 Abl inh 1 and PfM18AAP inh -5.
For CSCCC(NS(=O)(=O)c1ccc(Br)cc1)C(=O)OCC(=O)NC1CC1 (centres undefined) the results were Calb FLC 4, Fh CTSL1 inh -10, Rin1 Abl inh 1 and PfM18AAP inh -5.
COc1ccccc1OCC(=O)n1cc(C(=O)c2cc(Cl)cc(Cl)c2O)cn1 was read as Calb FLC 6, Fh CTSL1 inh -4, Rin1 Abl inh 0 and PfM18AAP inh 33*.
For Cc1ccc(OCC(=O)NNC(=S)NC(=O)C2CC2)c(C)c1 the results were Calb FLC 103*, Rin1 Abl inh 2 and PfM18AAP inh -1.
For COCCSc1nnc(NC(=O)CS(=O)(=O)c2ccc(C)cc2)s1 the results were Calb FLC 0, Fh CTSL1 inh 0, Rin1 Abl inh 0 and PfM18AAP inh -3.
For O=C(Nc1ccncc1)c1cccc(S(=O)(=O)N2CCc3ccccc32)c1 the results were Calb FLC 15, Fh CTSL1 inh 17* and Rin1 Abl inh -2.
CC(=O)N(Cc1ccc(F)cc1)C1=C(NCCc2ccccc2)C(=O)c2ccccc2C1=O was read as Calb FLC 87*, Fh CTSL1 inh 13, Rin1 Abl inh -3 and PfM18AAP inh -11.
`Cc1cc(NC(=O)c2ccccc2O)nc(C)n1` gave Calb FLC 10, Fh CTSL1 inh 0, Rin1 Abl inh 2 and PfM18AAP inh 2.
`Cc1ccc(CSCCNC(=O)/C=C/c2ccccc2Cl)cc1` gave Calb FLC 3, Fh CTSL1 inh 3, Rin1 Abl inh 1 and PfM18AAP inh 4.
For CCCOC(=O)C1=C(C)NC2=C(C(=O)C(C(=O)OC)C(C)C2)C1c1ccc(N(CC)CC)cc1 (centres undefined) the results were Calb FLC 43, Fh CTSL1 inh 20*, Rin1 Abl inh 0 and PfM18AAP inh 24.
For O=S(=O)(c1ccc(N2CCOCC2)c(Cl)c1)N1CCOCC1 the results were Calb FLC 0, Fh CTSL1 inh -2, Rin1 Abl inh 2 and PfM18AAP inh -4.
For S=C(NCCSCc1c(Cl)cccc1Cl)Nc1ccccc1 the results were Calb FLC 95*, Fh CTSL1 inh 4, Rin1 Abl inh 2 and PfM18AAP inh 7.
Screening NCCc1nnc(SCC(=O)Nc2ccc(Br)cc2)o1 returned Calb FLC -3, Fh CTSL1 inh 1, Rin1 Abl inh -2 and PfM18AAP inh 4.
For N#CC1=C(SCc2ccccc2)NC(=O)CC1c1ccc(O)cc1 (centres undefined) the results were Calb FLC 0, Fh CTSL1 inh -4, Rin1 Abl inh 2 and PfM18AAP inh 29*.
